# Assay results published in PubChem BioAssay AID686979 (National Center for Advancing Translational Sciences (NCATS), 2013).
# Hit rate of the full screen: of about 420,000 compounds, about 50,000 (12%) were called active. Roughly 26% stayed inconclusive and do not appear here. Calls come from the whole dose curve; as a rule, active = well fitted inhibition curve with a large enough effect; inconclusive = small, poorly fitted or top-dose-only effect; inactive = flat fitted curve, though single readings scatter. Only a selection was taken, and actives are over-represented in it overall.
# Test: qHTS for Inhibitors of human tyrosyl-DNA phosphodiesterase 1 (TDP1): qHTS in cells in presence of CPT; note: nearly all actives have a fitted effect of over 55% in size
# Conditions: chicken DT40 Tdp1-/-;hTDP1 cells + 20 nM CPT, ATP luminescence, 48 h; series mostly up to 46.2 µM; activity change, negative = growth inhibition: at the top concentration
# In short: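 Cell growth measured by CellTiter-Glo luminescence after a minimum 48 h, 37 C compound exposure with 20 nM CPT in Tdp1-knockout DT40 cells stably expressing hTDP1, seeded 400/well; qHTS titration format.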
# % is set by controls: 0 for no effect and ±100 for the full control effect; potency is the fitted concentration of half-maximal effect.
Structure (SMILES),"activity change, negative = growth inhibition",Potency
COc1ccc(N2CCN(C(=O)CN3C(=O)COc4ccccc43)CC2)cc1,0.58% (inactive),–
CCCc1cc(=O)[nH]c(SCC(=O)N2C(C)CCCC2C)n1 (stereo not given),6.83% (inactive),–
COC(=O)c1ccc(COC(=O)c2cnc(Cl)c(Cl)c2)cc1,4.07% (inactive),–
CCc1nnc(NC(=O)CSc2nc3ccccc3c(=O)n2CCCOC)s1,-8.33% (inactive),–
O=C(c1cccs1)N1C[C@H](n2cc(C3CC3)nn2)[C@@H](O)C[C@@H]1c1ccccc1,-0.33% (inactive),–
CCOc1ccc(C)cc1S(=O)(=O)NC1CCCCCC1,-28.6% (inactive),–
CCOC(=O)N1CCC(NC(=O)CCc2ccccc2)CC1,-3.28% (inactive),–
O=C(C(Cl)Cl)N1CCN(c2ccccn2)CC1,6.47% (inactive),–
COC(=O)c1cc(NC(=O)c2sc3ccccc3c2Cl)cc(C(=O)OC)c1,-28.5% (inactive),–
CCc1cnc2c(c1SCC(=O)N1CCC(C)CC1)c(=O)n(C)c(=O)n2C,–,20.6 µM (active)
Cn1c(C(=O)NCCc2ccsc2)cc2c(=O)n(C)c3ccccc3c21,–,18.4 µM (active)
NC(N)=Nc1nc(-c2ccccc2)c2cc(Cl)ccc2n1,–,16.4 µM (active)
COCCn1c(CCC(=O)Nc2cc(C)ccc2C)nc2cccnc21,-9.25% (inactive),–
COc1ccc(OC)c(/C=C/C(=O)OCC(=O)Nc2ccc3c(c2)OCCO3)c1,–,20.6 µM (active)
CC(=O)CC[C@@H](C)O[C@@H]1OC(C)[C@H](O)CC1O (stereo not given in full),9.15% (inactive),–
Cc1ccc(S(=O)(=O)NCC(=O)N2CCN(c3ccccn3)CC2)cc1,-5.89% (inactive),–
COc1ccc(-n2c(CNC(=O)c3cc(C(F)(F)F)ccc3Cl)nnc2SC)cc1,21.6% (inactive),–
O=C(Oc1cccc(C(=S)N2CCOCC2)c1)c1cccc(Cl)c1,2.82% (inactive),–
O=C(NCCN1CCOCC1)c1cc(Sc2cccc(Cl)c2)nc2ccccc12,-34% (inactive),–
O=C(N/N=C\c1ccc(Br)cc1)c1ccc(Cn2cccn2)o1,-10.9% (inactive),–
CCN(C(=O)COC(=O)c1ccccc1O)c1cccc2ccccc12,0.154% (inactive),–
COc1cccc(NC(=O)N2C3CCCC2CC(NC(C)=O)C3)c1 (stereo not given),-14% (inactive),–
CC(C#N)OC(=O)c1cccnc1SCC(=O)Nc1ccc2c(c1)OCO2 (stereo not given),14.5% (inactive),–
CC1(C)C=Cc2c(ccc3c2OC[C@@H](c2ccc(O)cc2O)C3)O1,–,25.9 µM (active)
COC(OC)c1ccnc(SCc2ccccc2Cl)n1,13.7% (inactive),–
CCN(C(=O)COC(=O)CCOc1cccc(C)c1)c1c(N)n(Cc2ccccc2)c(=O)[nH]c1=O,–,16.4 µM (active)
COc1ccc(Cn2c(=S)[nH]c3cc(C(=O)NCCCN4CCOCC4)ccc3c2=O)cc1,-15.5% (inactive),–

Structure (SMILES),"activity change, negative = growth inhibition",Potency
Cc1cc(C)cc(NC(=O)NC2CCCCCCC2)c1,-26% (inactive),–
CC(=O)c1ccc(NC(c2ccc(F)cc2)c2nnc(-c3ccccc3)o2)cc1 (stereo not given),–,9.2 µM (active)
Cc1ccc(Cn2c(CCCNC(=O)C3CCCCC3)nc3ccccc32)cc1,–,16.4 µM (active)
C=CCN(CC=C)C(=O)COC(=O)c1n[nH]c2ccccc12,-1.43% (inactive),–
O=C(Nc1cccc(Cl)c1)c1cc(S(=O)(=O)N2CCCCC2)c[nH]1,11.7% (inactive),–
Cc1ccccc1NC(=O)Cn1c(=O)n(CCCCC(=O)NCc2ccccc2Cl)c(=O)c2ccccc21,-29.1% (inactive),–
O=C(CSc1n[nH]c(-c2ccccc2)n1)N1CCCCC1,-17% (inactive),–
CCC1Oc2ccccc2N(CC(=O)NCCCN2CCN(CC)CC2)C1=O (stereo not given),-2.74% (inactive),–
Cc1nc(SCC(=O)Nc2ccc(C(=O)O)cc2)n[nH]1,9.68% (inactive),–
Cc1occc1C(=O)Nc1cccc(S(=O)(=O)N2CCOCC2)c1,-9.7% (inactive),–
Clc1ccc(-n2nnnc2-c2cnc(-c3ccccn3)nc2-c2cccs2)cc1,–,6.51 µM (active)
CCOC(=O)c1cc(-c2nnc(-c3cc(OC)c(OC)c(OC)c3)o2)c(C)nc1C,–,16.4 µM (active)
O=S(=O)(NCc1cccnc1)c1ccc(Br)s1,-22.4% (inactive),–
CC(C)(C)Nc1c(-c2cccs2)nc2ccccn12,0.159% (inactive),–
COc1cccc(C(NC(C)=O)c2nc(-c3cnc4ccccc4c3)cs2)c1 (stereo not given),-3% (inactive),–
O=C(c1cccs1)N(Cc1cc2ccccc2[nH]c1=O)CC1CCCO1 (stereo not given),12.6% (inactive),–
O=C(COC(=O)c1cccc(Cl)c1)Nc1ccc2[nH]c(=O)[nH]c2c1,-11.5% (inactive),–
Cc1ccc(S(=O)(=O)N2CCN(C(=O)CN3C(=O)NC(C)(c4ccc(Cl)cc4)C3=O)CC2)c(C)c1 (stereo not given),–,23.1 µM (active)
CCCc1ccc(C(=O)[C@@H]2[C@@H](C(C)=O)N3c4ccc(F)cc4C=C[C@@H]3[C@@]23C(=O)Nc2ccccc23)cc1,–,23.1 µM (active)
Cc1ccc(NC(=O)c2ccc(Cl)nc2)cc1S(=O)(=O)N1CCOCC1,–,10.3 µM (active)
Cc1ccc(C)c(N2CCN(C(=O)Cn3ncn4cccc4c3=O)CC2)c1,-24.7% (inactive),–
COc1ccc(/C=N/Nc2ccccc2C(=O)O)cc1,-1.82% (inactive),–
O=CN1CCN(C(=O)c2ccc3c(c2)OCO3)CC1,-4.43% (inactive),–
Cc1ccc(S(=O)(=O)Nc2nc(C)cc(N/N=C/c3ccc(O)cc3)n2)cc1,-0.757% (inactive),–
CC(C)Cc1ccc(C(C)C(=N)N)cc1 (stereo not given),–,7.31 µM (active)
CCCC(CNC(=O)COC(=O)C1=NNC(=O)CC1)c1ccc(Cl)cc1Cl (stereo not given),1.78% (inactive),–
O=C(NCc1nnc(SCC(=O)N2CCC(Cc3ccccc3)CC2)o1)c1ccco1,-8.68% (inactive),–

Structure (SMILES),"activity change, negative = growth inhibition",Potency
O=C(Nc1ccc(Cl)cc1)Nc1ccc(C(=O)N2CCOCC2)cc1,-16.9% (inactive),–
Cc1nc2sc3c(c2c(=O)n1NC(=O)CCl)CCCC3,17.3% (inactive),–
Cc1ccc(C(O)P(=O)(OC(C)C)c2ccc(N(C)C)cc2)cc1 (stereo not given),11.2% (inactive),–
C=C(C)CNC(=S)/N=c1\scc(C)n1CC,–,18.4 µM (active)
CC(=O)c1nc2ccccc2n1Cc1ccccc1,2.81% (inactive),–
CCOc1ccc(N(CC(=O)Nc2cccc(OC)c2)S(C)(=O)=O)cc1,-24.5% (inactive),–
COc1ccc(C(C)NC(=S)NC2CCCCC2)cc1OC (stereo not given),-15.6% (inactive),–
COc1ccccc1CN1CCC(CNC(=O)c2cnn(-c3cccc(Cl)c3)c2C2CCN(C(=O)OC(C)(C)C)CC2)CC1,–,7.31 µM (active)
CCCCCOc1ccc(/C=C/C(=O)NCCc2nc3ccccc3[nH]2)cc1OC,–,16.4 µM (active)
C[C@H]1CN([C@@H](C)CO)C(=O)CCCn2cc(nn2)CO[C@@H]1CN(C)S(=O)(=O)c1cccc(C#N)c1,24.7% (inactive),–
COC(=O)c1sc(SC)c(S(=O)(=O)C(C)C)c1N/N=C(\C#N)S(=O)(=O)c1ccccn1,1.69% (inactive),–
CCOC(=O)c1sc(C)c2c1NC(C)(c1cccc3ccccc13)NC2=O (stereo not given),–,25.9 µM (active)
Cc1ccc(S(=O)(=O)c2nnn3c2nc(N2CCN(c4ccccc4F)CC2)c2cc(Cl)ccc23)cc1C,4.64% (inactive),–
COc1ccccc1C1=CC(=O)CCC1,-2.66% (inactive),–
CCc1nc2ccc(C(=O)N(C)Cc3ccco3)cn2c1N(C)C(=O)Cc1ccccc1,-1.23% (inactive),–
O=C(Nn1c(-c2ccc(Cl)cc2)nc2ccccc2c1=O)c1cccnc1Cl,4.95% (inactive),–
COc1ncc2nc(-c3ccc(Cl)cc3)c(=O)n(C)c2n1,1.69% (inactive),–
O=C(O)CCn1cc(/C=C/C(=O)c2ccc(Cl)cc2)c(-c2cccc(Br)c2)n1,–,20.6 µM (active)
COC(=O)[C@@H]1CCCN1C(=O)c1cc(COc2cccc3cccnc23)on1,-13.8% (inactive),–
CC(=O)N1CCN(CC(=O)Nc2ccc(C)c(F)c2)CC1,-19.2% (inactive),–
CCCCN(C(=O)c1ccc2ccccc2c1)c1c(N)n(CCCC)c(=O)[nH]c1=O,-20.9% (inactive),–
CCOc1ccccc1NC(=O)C1=C(C)Nc2ncnn2C1c1ccc(NC(C)=O)cc1 (stereo not given),-5.57% (inactive),–
Cc1cc2oc(=O)cc(CN3CCN(S(=O)(=O)c4cccs4)CC3)c2cc1C(C)C,–,23.1 µM (active)
O=c1c(Cl)c(NC2CC2)cnn1-c1ccccc1,-3.31% (inactive),–
COc1ccc(S(=O)(=O)NC(C)C(=O)N2CCCCCC2)cc1 (stereo not given),-0.956% (inactive),–
Cc1cc(NC(=O)[C@H](C)NC(=O)c2ccco2)ccc1Br,-7.75% (inactive),–
Cn1cccc1/C=C1\SC(=O)N(CC(=O)Nc2ccc(F)cc2)C1=O,-23% (inactive),–

Structure (SMILES),"activity change, negative = growth inhibition",Potency
COc1cccc(C(=O)NNS(=O)(=O)c2ccc(F)cc2)c1,0.492% (inactive),–
O=C(CSc1nnnn1C1CCCC1)N1CCCCC1,-12.8% (inactive),–
CCCC(O)(CCC)C(=O)NN(C(=O)CCl)c1cccc(C)c1,–,4.61 µM (active)
CC(=O)Nc1cccc(-c2cc3nc(NCc4cccnc4)n(C)c(=O)c3s2)c1,-19.4% (inactive),–
COc1cccc(N(C(=O)CNC(=O)c2ccco2)C(C(=O)NC2CCCCC2)c2cccnc2)c1 (stereo not given),7.98% (inactive),–
CC(C)n1cnc2c(NCc3ccccc3)cc(OCC3CCN(C)CC3)cc21,–,20.6 µM (active)
Cn1c(NCc2cccnc2)nc2cc(-c3ccc(F)cc3)sc2c1=O,-8.93% (inactive),–
O=C(N/N=C/c1cccnc1)c1ccc(NC(=O)c2ccc(F)cc2)cc1,8.72% (inactive),–
C=Cn1cc[n+](CC(=O)c2ccc(OC)c(OC)c2)c1,-2% (inactive),–
COCc1[nH][nH]c(=O)c1C=Nc1ccc(F)cc1F,-0.912% (inactive),–
O=C(C1CCN(S(=O)(=O)c2cnc[nH]2)CC1)N1CCN(Cc2ccc3c(c2)OCO3)CC1,–,20.6 µM (active)
CC(=O)N/C(=C\c1ccccc1)C(=O)OC(C)C(=O)N(C)c1ccccc1 (stereo not given),9.34% (inactive),–
CC(NCC(=O)Nc1ccccc1C(=O)NC1CC1)c1ccccc1Cl (stereo not given),1.01% (inactive),–
CC1Cn2c(nnc2-c2cccs2)S1 (stereo not given),-6.6% (inactive),–
C=C1C(=O)OC2C1CCC(C)=CCCC1(C)OC21 (stereo not given),–,1.64 µM (active)
Oc1c(Cl)cc(Cl)cc1/C=N/c1ncn[nH]1,-23.1% (inactive),–
CCOc1ccc(NC(=O)C2CCCN(C(=O)Nc3ccccc3)C2)cc1 (stereo not given),0.551% (inactive),–
COc1ccc(CNC(=O)COC(=O)c2c(C)nn(-c3ccccc3)c2C)cc1OC,-1.35% (inactive),–
CCCCc1nc(NCc2ccccc2)c(C#N)c2c1CCCC2,-4.51% (inactive),–
COc1ccc(-n2cc(CNC3CCOCC3)c(-c3cccc(F)c3)n2)cc1,–,20.6 µM (active)
CCN1C(=O)[C@H]2[C@@H](c3ccc(C(F)(F)F)cc3)N[C@]3(CCCN(Cc4ccc(Br)cc4)C3=O)[C@H]2C1=O,–,13 µM (active)
Cc1ccc(Cc2nnc(SCC(=O)Nc3ccc(C)cc3C)[nH]c2=O)cc1,-12% (inactive),–
Cc1ccc(-c2cc(C(=O)Oc3ccccc3Cl)no2)cc1C,-4.37% (inactive),–
C=CCNC(=O)c1ccc(C)c(Br)c1,25.2% (inactive),–
